# Assay outcomes (PubChem BioAssay)
# HDAC3 inhib: inhibitors of human histone deacetylase 3 | 320,000 compounds, 0.15% hits | inhibition, % at 8.3 µM | recombinant HDAC3, fluorogenic peptide/trypsin coupled, fluorescence; in the data active = inhibition above about 26%, passing the limit was not always enough; inconclusive = no clear call, values can overlap the other calls
# GRK2 aptamer HTS: blocks RNA aptamer binding to human GRK2; bead flow cytometry, FAM-aptamer displacement from GRK2; inhibition of aptamer binding, % at 10 µM; 330,000 compounds, 0.59% hits; AID 488847;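 active = inhibition of aptamer binding above 40%, roughly 3 SD of noise, on plates passing a quality check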;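 also: median bead fluorescence of bound FAM aptamer so fluorescent compounds give negative values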
# PKD1 inh: inhibitors of human PKD1 kinase. AID 797. inhibition, % (test concentration not listed). PKD1 kinase fluorescence polarization assay. 200,000 compounds, 0.056% hits
# Pemphigus Ab inh: blocks pemphigus antibody binding to human desmoglein-3; P32926; DSG3-coupled beads, scFv-anti-DSG3-GFP binding, flow cytometry; hits give low values; binding (percent of control), % at 10 µM; 310,000 compounds, 0.48% hits; AID 588358;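 active = binding more than 3 SD below its plate's average and above zero; inconclusive = below that plate limit but binding exactly zero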;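 also: hits lower antibody fragment binding to DSG3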
# LANA-H2A inh: blocks KSHV LANA binding to histone H2A/H2B | cell-free LANA-H2A/H2B peptide, fluorescence polarization | 320,000 compounds, 0.6% hits | Q9QR71 | AID 2629 | inhibition, % (test concentration not listed); in the data active = inhibition mostly above about 10%, no sharp cut-off; inactive = mostly below about 6.7%
# VLA-4 inh: inhibition in a human VLA-4 binding assay; P13612; VLA-4 expressing cells, ligand binding flow cytometry; inhibition, % (about 7 µM as worked out from the volumes in the protocol); 330,000 compounds, 0.2% hits
# Target sequence (P13612 whole entry, looked up): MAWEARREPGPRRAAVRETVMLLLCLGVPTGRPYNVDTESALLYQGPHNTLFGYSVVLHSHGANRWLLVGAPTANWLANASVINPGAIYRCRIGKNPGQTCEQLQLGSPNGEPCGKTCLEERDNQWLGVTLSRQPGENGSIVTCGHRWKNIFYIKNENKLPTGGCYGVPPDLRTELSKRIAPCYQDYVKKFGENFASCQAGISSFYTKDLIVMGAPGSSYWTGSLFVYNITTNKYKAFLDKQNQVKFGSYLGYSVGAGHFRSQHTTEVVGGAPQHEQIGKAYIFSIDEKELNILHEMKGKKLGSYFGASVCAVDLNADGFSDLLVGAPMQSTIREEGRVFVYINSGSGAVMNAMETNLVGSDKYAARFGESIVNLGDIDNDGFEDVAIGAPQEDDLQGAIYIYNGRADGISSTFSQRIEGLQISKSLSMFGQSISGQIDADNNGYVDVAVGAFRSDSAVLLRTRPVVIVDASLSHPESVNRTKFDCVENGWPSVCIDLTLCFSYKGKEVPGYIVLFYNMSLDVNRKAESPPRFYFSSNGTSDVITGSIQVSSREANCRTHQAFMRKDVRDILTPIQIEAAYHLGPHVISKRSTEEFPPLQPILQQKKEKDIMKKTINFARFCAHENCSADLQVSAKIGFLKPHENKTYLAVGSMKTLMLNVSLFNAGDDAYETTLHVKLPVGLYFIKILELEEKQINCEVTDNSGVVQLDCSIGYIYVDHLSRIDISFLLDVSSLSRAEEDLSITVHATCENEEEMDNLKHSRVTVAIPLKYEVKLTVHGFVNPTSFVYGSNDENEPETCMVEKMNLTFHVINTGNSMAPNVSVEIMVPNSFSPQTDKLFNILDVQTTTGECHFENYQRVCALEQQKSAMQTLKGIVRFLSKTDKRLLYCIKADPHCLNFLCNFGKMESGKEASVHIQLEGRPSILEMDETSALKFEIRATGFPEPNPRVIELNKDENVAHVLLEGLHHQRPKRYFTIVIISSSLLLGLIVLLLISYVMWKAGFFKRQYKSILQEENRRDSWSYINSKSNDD
# GRK2 inh confirm: confirmation of human GRK2 inhibitors displacing RNA aptamer. shares compounds with GRK2 aptamer HTS. bead-bound GRK2, FAM-aptamer displacement, flow cytometry. aptamer displacement, % at 10 µM. 2,000 compounds, 4% hits;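 active = aptamer displacement above 40%, near three times the noise of non-fluorescent compounds, on plates passing quality checks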;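 also: negative values mostly reflect intrinsic compound fluorescence rather than true enhancement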
# FAM quench CP1: counter-screen for GRK2 aptamer inhibitors: fluorescent aptamer quenchers | 2,000 tested, under 10 active | Carboxyfluorescein RNA aptamer on beads, flow cytometry quenching; hits give low values | fluorescence response (% of DMSO), % at 10 µM | shares compounds with GRK2 aptamer HTS;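 active = compounds that quench the bead-bound fluorescent RNA probe, cutting fluorescence to under half of the solvent control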;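 also: counterscreen run without GRK2 so only probe quenching by compound is measured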
# GRK2 confirm 2: confirmation of human GRK2 inhibitors binding RNA aptamer site; shares compounds with GRK2 aptamer HTS; bead-bound GRK2, FAM-aptamer displacement, flow cytometry; inhibition of aptamer binding, % at 10 µM; 360 tested, under 10 active; AID 504782;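 active = inhibition of aptamer binding above 40%, about triple the noise seen with nonglowing compounds, on plates passing quality control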;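 also: negative values mostly come from compounds that fluoresce themselves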
# FAM quench CP2: counter-screen for GRK2 binding hits: quenchers of fluorescent RNA aptamer | shares compounds with GRK2 aptamer HTS | carboxyfluorescein RNA aptamer beads, flow cytometry quenching; hits give low values | fluorescence response vs DMSO, % at 10 µM | 360 tested, under 10 active;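 active = response vs DMSO under 50%, meaning signal dropped by over half, treated as fluorescence quencher; inconclusive = no clear call, values can overlap the other calls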;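 also: labelled aptamer on streptavidin beads without GRK2 as a quench counter-screen; 100% = bead fluorescence of DMSO wells and lower means quenching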
# * = called active by the depositor; i = inactive; ? = inconclusive; . = no result given. Most compounds without a hit are left out; they make up all but 1.8% or so of the library. Rule as the data show it, unless noted: active = inhibition above about 50%; inactive = the rest.
SMILES,HDAC3 inhib,GRK2 aptamer HTS,PKD1 inh,Pemphigus Ab inh,LANA-H2A inh,VLA-4 inh,GRK2 inh confirm,FAM quench CP1,others
CCN1/C(=N\N)c2cccc3cccc1c23,-3.1,20.0,-3.4,87.5,-9.8,i,.,.,
O=C(/C=C/c1ccc2c(c1)S(=O)(=O)N(Cc1ccccc1)[C@H]2CC(=O)N1CCOCC1)N1CCOCC1,-0.1,2.0,.,98.9,4.3,-7.9,.,.,
COc1ccccc1CNC(=O)c1ccncc1,0.4,0.0,.,103.2,-7.5,3.9,.,.,
CCOC(=O)C1(Cc2ccccc2C(F)(F)F)CCN(C2CCC2)CC1,-4.1,0.0,0.7,100.5,0.0,-5.3,.,.,
CCCc1c(C)[nH]c2ccc(NC(C)=O)cc2c1=O,-2.6,74.0*,-9.1,109.6,-6.7,7.8,0.3,109.9,
O=C(N/N=C/c1ccco1)c1ccc(NC(=O)c2ccc(Cl)cc2)cc1,-3.8,0.0,.,112.2,-3.1,-3.5,.,.,
CN(C(=O)c1cccc(NC(=O)Cc2cccc([N+](=O)[O-])c2)c1)C1CCCC1,4.0,0.0,.,99.3,1.1,7.1,.,.,
O=C(NCC1OCCc2ccccc21)c1ccc(NC(=O)c2ccc(Cl)cc2Cl)cc1 (stereo unspecified),0.9,1.0,-11.2,84.8,9.3,4.3,.,.,
CC1CCN(C(=O)CCc2ccc(Oc3cc([N+](=O)[O-])cc([N+](=O)[O-])c3)cc2)CC1,8.4,2.0,-6.7,123.9,-1.6,7.5,.,.,
COC1OC2COC(c3ccccc3)OC2C(O)C1NC(C)=O (stereo unspecified),.,.,.,101.2,.,.,.,.,
O=C(NCc1ccccc1)c1cccc(NC(=O)c2ccco2)c1,-4.0,2.0,-5.0,99.2,0.7,10.2,1.9,93.5,
Cc1nc(-c2nc(CC(=O)NNC(=O)c3ccc(Cl)cc3)cs2)cs1,-0.6,47.0*,.,.,-1.2,-5.3,1.3,107.0,
COc1ccc(C(=O)N/C(=C\c2ccccc2)C(=O)Nc2cccc(C(=O)O)c2)cc1,-9.9,90.0*,.,91.9,-5.3,-7.0,0.6,104.7,
Nc1[nH]ncc1-c1ccc(Cl)cc1,0.1,99.0*,3.4,92.8,-1.8,-0.8,1.2,102.3,
Cc1ccnc(NS(=O)(=O)c2ccccc2)n1,-5.2,4.0,-11.1,100.4,-6.5,19.5,.,.,
Cc1oc(-c2cccc(Cl)c2)nc1CSc1nc2c(c(=O)[nH]1)CCC2,3.1,1.0,-1.4,97.2,1.5,-9.5,.,.,
CC1CCCCN1C(=O)Cn1cc(C(=O)c2ccco2)c2ccccc21 (stereo unspecified),-5.9,97.0*,-3.6,135.8,6.6,-4.2,2.0,97.9,
O=c1cc[nH]c2ccc(OC(F)(F)F)cc12,.,86.0*,.,119.1,-0.4,1.2,-1.5,99.7,
O=Nc1c(O)c2ccccc2c2ccccc12,4.8,23.0,.,99.4,4.3,11.3,.,.,
Cc1cc2oc(=O)cc(CN3CCOCC3)c2c(C)c1Cl,4.4,0.0,.,94.5,4.5,3.3,.,.,
Cc1ccc(C)c(N2CCN(CCN3CCCCC3)CC2)c1,0.9,0.0,.,103.7,-2.7,7.2,.,.,
O=C(Cc1ccc(Br)cc1)OCC(=O)N1CCc2ccccc2C1,-0.5,46.0*,-10.6,118.4,1.6,1.4,.,.,GRK2 confirm 2=-9.2;FAM quench CP2=103.0
CS(=O)c1ccc(-n2c(=O)n(Cc3ccccc3)c(=O)c3[nH]cnc32)cc1 (stereo unspecified),4.5,0.0,.,98.2,-0.3,-1.4,.,.,
Cc1nn(-c2ccccc2)c(C)c1C(=O)NCc1ccccc1F,-2.9,0.0,.,111.3,-0.6,-10.8,.,.,
CN(Cc1ccccc1)C(=O)c1cccc(NC(=O)c2ccco2)c1,-3.5,4.0,-9.7,108.3,-2.0,0.0,1.2,104.3,
SMILES,HDAC3 inhib,GRK2 aptamer HTS,PKD1 inh,Pemphigus Ab inh,LANA-H2A inh,VLA-4 inh,GRK2 inh confirm,FAM quench CP1,others
CCCCCC/C=C/c1ccc(OC)c([C@H]2[C@H]3C=CC[C@@H](C)[C@@H]3C(=O)N2Cc2ccccc2)c1,-6.6,1.0,.,103.1,-2.1,2.5,.,.,
Cc1ccc2cc3c(nc2c1)N(c1ccccc1)CC3,2.0,0.0,-1.4,101.8,1.1,9.9,.,.,
CN(C(=O)COC(=O)c1cccs1)c1ccccc1,.,.,.,98.5,.,.,.,.,
Cc1ccccc1C(=O)Nc1cccc(NC(=O)c2ncn[nH]2)c1,-1.2,99.0*,4.2,82.7,1.4,12.0,16.4,97.9,
CCOCCCNC(=O)CS(=O)(=O)Cc1nc(-c2cccc(OC)c2)oc1C,9.0,56.0*,7.5,108.1,0.3,-2.6,2.3,100.4,
CCc1nonc1NC(=O)COc1cc(C)c(Cl)c(C)c1,0.3,70.0*,.,103.7,5.0,6.2,-3.1,96.7,
CCOc1ccc(OCCN2CCCCC2)cc1,.,0.0,4.5,102.6,.,4.2,.,.,
O=C(O)c1ccc(CS(=O)(=O)c2cccc(C(F)(F)F)c2)o1,1.8,0.0,3.9,106.1,5.9,7.2,.,.,GRK2 confirm 2=-1.6;FAM quench CP2=101.0
O=C(OCc1nnc(-c2ccccc2)o1)C1CC(=O)N(CCc2ccccc2)C1 (stereo unspecified),-10.1,3.0,.,.,-2.4,10.7,0.9,102.0,
O=C(CSc1nnc(-c2ccccc2O)o1)N1CCOCC1,.,.,.,86.7,.,.,.,.,
COc1cccc(-c2nc(N3CCC(C)CC3)c3ccccc3n2)c1O,4.0,91.0*,6.2,104.8,2.7,5.7,2.6,99.6,
COc1ccc(/C=C2\CCc3c2nc2ccccc2c3C(=O)O)cc1OC,1.0,1.0,.,100.8,1.9,-2.2,17.2,99.8,
COCCCn1c(SCc2nnc(-c3ccccc3)o2)nc2sc3c(c2c1=O)CCC3,3.6,2.0,7.4,97.7,0.2,1.7,.,.,
CN1CCN(C(=S)SCC(=O)Nc2nc(-c3ccccc3)c(-c3ccccc3)o2)CC1,.,100.0*,5.0,100.9,.,-8.1,.,.,GRK2 confirm 2=-3.9;FAM quench CP2=98.0
CCN1CCN(CC(=O)N2N=CCC2c2ccccc2)CC1 (stereo unspecified),-0.9,100.0*,.,116.4,4.4,8.1,-0.1,100.4,
Cc1cc(OCC(=O)Nn2cnnc2)ccc1Br,-0.9,71.0*,-7.3,98.8,-3.1,12.6,5.5,97.7,
